Laboratory results reported in PubChem BioAssay (Tox21).
Results filed as inconclusive are left out. Activity calls are given as the source filed them. Unless noted, calls follow the shape of the dose curve; as a rule, active = well fitted curve in the direction sought with a large enough effect in the repeat runs; inconclusive = weak or mixed curves; inactive = no such curve, though single readings can be large; an effect the other way counts as inactive or inconclusive.

Tests used:
[1] = qHTS assay for small molecule agonists of the p53 signaling pathway (AID 651631; calls by dose curve; also: nearly all actives have a fitted effect of over 15% in size)
How it was run: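 Readout was fluorescence from the LiveBLAzer FRET substrate, applied for 2 h at room temperature after 16 h compound exposure at 37 °C. Cells were the p53RE-bla HCT-116 line, with beta-lactamase driven by p53 response elements.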

[2] = qHTS assay for small molecules that induce genotoxicity in human embryonic kidney cells expressing luciferase-tagged ATAD5 (AID 651632); also: nearly all actives have a fitted effect of over 15% in size
How it was run: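 DMSO vehicle served as the control. HEK293T reporter cells, 16 hr at 37C, then 30 min Amplite at room temperature; ATAD5 induction is measured as luciferase activity.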

[3] = qHTS assay for small molecule agonists of the p53 signaling pathway - cell viability (AID 651633; calls by dose curve; also: series mostly up to about 83 µM; nearly all actives have a fitted effect of over 30% in size)
How it was run: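 p53RE-bla cells were treated with compound for 16 hours at 37 C. Cytotoxicity was then measured as CellTiter-Glo luminescence after 30 min at room temperature.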

[4] = qHTS assay for small molecules that induce genotoxicity in human embryonic kidney cells expressing luciferase-tagged ATAD5 - cell viability (AID 651634; calls by dose curve; also: nearly all actives have a fitted effect of over 25% in size)
How it was run: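 Here HEK293T cells with the ATAD5 luciferase reporter are incubated with test compounds for 15.5 hr, and cytotoxicity is then gauged by measuring protease activity in live cells using fluorescence.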

[5] = qHTS assay for small molecule disruptors of the mitochondrial membrane potential - cell viability (AID 720634; calls by dose curve;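 also: human HepG2 liver cancer cells; series mostly up to about 83 µM; nearly all actives have a fitted effect of over 20% in size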)
How it was run: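 Viability of HepG2 cells is scored from ATP content by luminescence; cells are exposed to compound for 1 hr at 37 C and 5% CO2, then dosed with m-MPI dye before the CellTiter-Glo reagent.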

[6] = qHTS assay to test for compound auto fluorescence at 590 nm (red) in HepG2 cells (AID 720674)
How it was run: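 Fluorescence at 590 nm emission following 540 nm excitation was recorded from HepG2 wells one hour after compound transfer, with DMSO-only wells as vehicle and Rose Bengal sodium equivalency as the scale.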

[7] = qHTS assay to test for compound auto fluorescence at 535 nm (green) in HepG2 cells (AID 720675)
[8] = qHTS assay to test for compound auto fluorescence at 460 nm (blue) in HEK293 cells (AID 720678)
How it was run: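 Blue-channel (Ex/Em 405/460 nm) intensity measured in HEK293 cultures after overnight compound exposure at 37C; signal expressed relative to triamterene. Cells plated 2,000 per well in 10% dialyzed FBS medium and allowed 4-5 hr to attach.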

[9] = qHTS assay to test for compound auto fluorescence at 590 nm (red) in HEK293 cells (AID 720679)
How it was run: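 Red-channel autofluorescence (Ex/Em 540/590 nm; Rose Bengal sodium reference) was measured after overnight 37C, 5% CO2 exposure of attached HEK293 cells, 2,000 per well in medium with 10% dialyzed FBS.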

[10] = qHTS assay to test for compound auto fluorescence at 535 nm (green) in HEK293 cells (AID 720680)
[11] = qHTS assay to test for compound auto fluorescence at 460 nm (blue) in HEK293 cell free culture (AID 720681)
How it was run: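 Compounds were added to cell-free DMEM with 10% FBS and fluorescence read directly. The blue channel used 405 nm excitation and 460 nm emission, with triamterene as the reference fluorophore.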

[12] = qHTS assay to test for compound auto fluorescence at 535 nm (green) in HEK293 cell free culture (AID 720682)
How it was run: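 Compounds were pin-transferred into cell-free DMEM with 10% FBS, and green fluorescence was read at excitation 485 nm and emission 535 nm. Intensities were expressed as fluorescein-equivalent values.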

[13] = qHTS assay to test for compound auto fluorescence at 590 nm (red) in HEK293 cell free culture (AID 720683)
How it was run: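 Cell-free wells of DMEM with 10% FBS received compound, and intrinsic fluorescence was read at excitation/emission 540/590 nm. Values expressed as equivalence to Rose Bengal sodium.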

[14] = qHTS assay to test for compound auto fluorescence at 590 nm (red) in HepG2 cell free culture (AID 720684)
How it was run: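 Auto fluorescence equivalency versus Rose Bengal sodium, red channel Ex/Em 540/590 nm; compounds in cell-free MEM/10% FBS; DMSO vehicle control.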

[15] = qHTS assay to test for compound auto fluorescence at 460 nm (blue) in HepG2 cell free culture (AID 720685)
How it was run: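 Cell-free plates of MEM plus 10% FBS received 23 nL compound or DMSO vehicle; blue-channel (405/460 nm) intensity scored against triamterene as reference fluorophore.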

[16] = qHTS assay to test for compound auto fluorescence at 535 nm (green) in HepG2 cell free culture (AID 720686)
[17] = qHTS assay to test for compound auto fluorescence at 460 nm (blue) in HepG2 cells (AID 720687)
How it was run: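 HepG2 cells in MEM with 10% FBS, attached overnight at 37 C, were exposed to compound or DMSO for 1 hr at 37 C, 5% CO2. Blue fluorescence was read at 405/460 nm, with triamterene as reference fluorophore.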

[18] = target: Glucocorticoid receptor (Homo sapiens) (UniProt P04150); experiment: qHTS assay to identify small molecule agonists of the glucocorticoid receptor (GR) signaling pathway (AID 720691; active = well fitted activation curve with a large enough effect in the signal ratio in the repeat runs, not every such curve was filed as active; the % refers to the signal ratio)
How it was run: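 Compounds in DMSO, alongside positive controls, were added to GR-bla HeLa reporter cells and incubated 18 h at 37 C; GRE-driven beta-lactamase was detected by fluorescence after 2 h with FRET substrate at room temperature.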

[19] = target: Glucocorticoid receptor (Homo sapiens) (UniProt P04150); experiment: qHTS assay to identify small molecule antagonists of the glucocorticoid receptor (GR) signaling pathway (AID 720692; active = well fitted inhibition curve with a large enough effect in the signal ratio in the repeat runs, not every such curve was filed as active; the % refers to the signal ratio)
How it was run: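 In a 1536-well cell format, compounds were added 4 h after seeding GR-bla HeLa cells, together with dexamethasone at 5 nM final; reporter activity was measured by FRET-substrate fluorescence following 18 h at 37 C.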

[20] = qHTS assay for small molecule disruptors of the mitochondrial membrane potential (AID 720635)
How it was run: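 HepG2 cells exposed to compound 1 hr at 37C, then Mito-MPS dye 30 min. Ratio read of aggregate (540/590 nm) versus monomer (490/535 nm) fluorescence.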
% is scaled to controls: 0 for no effect and ±100 for the full control effect.

Chain of Glucocorticoid receptor (Homo sapiens) (P04150 whole entry, looked up): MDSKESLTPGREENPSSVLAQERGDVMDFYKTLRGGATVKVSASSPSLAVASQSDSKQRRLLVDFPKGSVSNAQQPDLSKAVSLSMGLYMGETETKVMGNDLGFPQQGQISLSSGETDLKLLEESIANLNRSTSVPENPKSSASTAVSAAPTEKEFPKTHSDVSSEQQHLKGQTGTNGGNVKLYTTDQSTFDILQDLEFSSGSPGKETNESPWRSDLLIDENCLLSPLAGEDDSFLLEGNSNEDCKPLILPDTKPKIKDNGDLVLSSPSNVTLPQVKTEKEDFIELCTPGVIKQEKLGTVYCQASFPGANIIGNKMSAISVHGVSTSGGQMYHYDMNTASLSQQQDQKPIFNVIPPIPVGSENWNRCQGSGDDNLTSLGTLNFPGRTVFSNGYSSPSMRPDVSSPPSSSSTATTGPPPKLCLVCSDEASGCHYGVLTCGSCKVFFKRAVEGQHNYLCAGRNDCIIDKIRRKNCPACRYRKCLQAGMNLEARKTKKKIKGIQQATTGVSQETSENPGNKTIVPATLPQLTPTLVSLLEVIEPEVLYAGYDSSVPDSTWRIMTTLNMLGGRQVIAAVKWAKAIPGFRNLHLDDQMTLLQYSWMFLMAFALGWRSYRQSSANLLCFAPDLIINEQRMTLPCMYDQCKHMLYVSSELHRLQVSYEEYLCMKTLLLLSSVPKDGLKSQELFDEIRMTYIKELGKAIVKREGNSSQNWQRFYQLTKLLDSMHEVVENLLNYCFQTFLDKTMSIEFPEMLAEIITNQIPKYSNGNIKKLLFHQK

COc1ccccc1OC
inactive: Potency [1] | outcome [2] | Potency [3] | Potency [4] | Potency [5] | outcome [6] | outcome [7] | outcome [8] | outcome [9] | outcome [10] | outcome [11] | outcome [12] | outcome [13] | outcome [14] | outcome [15] | outcome [16] | outcome [17] | Potency [18]

O=C(Cl)/C=C/C(=O)Cl
inactive: Potency [1] | outcome [2] | Potency [3] | Potency [4] | Potency [5] | outcome [6] | outcome [7] | outcome [8] | outcome [9] | outcome [10] | outcome [11] | outcome [12] | outcome [13] | outcome [14] | outcome [16] | outcome [17] | Potency [18] | Potency [19]

C=C(Cl)CSC(=S)N(CC)CC
inactive: Potency [1] | outcome [2] | Potency [3] | Potency [4] | Potency [5] | outcome [6] | outcome [7] | outcome [8] | outcome [9] | outcome [10] | outcome [11] | outcome [12] | outcome [13] | outcome [14] | outcome [16] | outcome [17]

CCC(=O)OC1(c2ccccc2)CCN(C)CC1
inactive: Potency [1] | outcome [2] | Potency [3] | Potency [4] | Potency [5] | outcome [6] | outcome [8] | outcome [9] | outcome [10] | outcome [11] | outcome [12] | outcome [13] | outcome [14] | outcome [16] | outcome [17] | Potency [18]

O=S1(=O)OCCO1
inactive: Potency [1] | outcome [2] | Potency [3] | Potency [4] | outcome [6] | outcome [7] | outcome [8] | outcome [9] | outcome [10] | outcome [11] | outcome [12] | outcome [13] | outcome [14] | outcome [15] | outcome [16] | outcome [17] | Potency [18]

COP(=O)(OC)O/C(C)=C/C(=O)N(C)C
inactive: Potency [1] | outcome [2] | Potency [3] | Potency [4] | outcome [6] | outcome [7] | outcome [8] | outcome [9] | outcome [10] | outcome [11] | outcome [13] | outcome [14] | outcome [15] | outcome [16] | outcome [17]

CC(=O)CN(CC(C)=O)N=O
inactive: Potency [1] | outcome [2] | Potency [3] | Potency [4] | Potency [5] | outcome [6] | outcome [7] | outcome [9] | outcome [10] | outcome [12] | outcome [13] | outcome [14] | outcome [16] | outcome [17] | Potency [18]

O=C(Cl)C(Cl)Cl
inactive: Potency [1] | outcome [2] | Potency [3] | Potency [4] | outcome [6] | outcome [7] | outcome [8] | outcome [9] | outcome [10] | outcome [11] | outcome [12] | outcome [13] | outcome [14] | outcome [15] | outcome [16] | outcome [17] | Potency [18]

CC(C)N(Cc1ccccc1)C(=O)C(C)(C)C
inactive: Potency [1] | outcome [2] | Potency [3] | Potency [4] | Potency [5] | outcome [6] | outcome [8] | outcome [9] | outcome [10] | outcome [11] | outcome [12] | outcome [13] | outcome [15] | outcome [16] | outcome [17]

CC(C)[N+](C)(CCC(C(N)=O)(c1ccccc1)c1ccccc1)C(C)C
inactive: Potency [1] | outcome [2] | Potency [3] | Potency [4] | Potency [5] | fluorescence, relative to Rose Bengal [6] -0.328% [at 18.6 µM] | fluorescence, % of triamterene [8] 0.0132% [at 18.6 µM] | fluorescence, % of fluorescent control [9] -0.12% [at 18.6 µM] | fluorescence, % of fluorescein [10] 0.0067% [at 18.6 µM] | fluorescence, % of fluorescent control [11] 0.0496% [at 18.6 µM] | activity change [12] -0.0088% [at 18.6 µM] | fluorescence, % of fluorescent control [13] 0.0889% [at 18.6 µM] | fluorescence, % of Rose Bengal [14] 0.379% [at 18.6 µM] | fluorescence, % of fluorescent control [15] -0.0402% [at 18.6 µM] | fluorescence, % of fluorescein control [16] 0.0122% [at 18.6 µM] | fluorescence, % of fluorescent control [17] -0.0322% [at 18.6 µM] | Potency [18] | Potency [19]

CC[C@H](N)c1ccccc1
inactive: Potency [1] | outcome [2] | Potency [3] | Potency [4] | Potency [5] | outcome [6] | outcome [8] | outcome [9] | outcome [10] | outcome [12] | outcome [13] | outcome [14] | outcome [16] | outcome [17] | Potency [18] | Potency [19]

Clc1ccc(C(Cl)(Cl)Cl)cn1
inactive: Potency [1] | outcome [2] | Potency [3] | Potency [4] | Potency [5] | outcome [6] | outcome [8] | outcome [9] | outcome [10] | outcome [11] | outcome [12] | outcome [13] | outcome [14] | outcome [15] | outcome [16] | outcome [17] | Potency [18]

O=C1CC(=O)NC(=O)N1
inactive: Potency [1] | outcome [2] | Potency [3] | Potency [4] | Potency [5] | outcome [6] | outcome [8] | outcome [9] | outcome [10] | outcome [11] | outcome [12] | outcome [13] | outcome [14] | outcome [15] | outcome [16] | outcome [17] | Potency [18]

COc1ccc2c(C(=O)c3ccc(Cl)cc3)c(C)n(CC(=O)O)c2c1
inactive: Potency [1] | outcome [2] | Potency [3] | Potency [4] | Potency [20] | outcome [6] | outcome [7] | outcome [9] | outcome [10] | outcome [11] | outcome [12] | outcome [13] | outcome [14] | outcome [15] | outcome [16] | outcome [17] | Potency [19]

BrCCc1ccccc1
inactive: Potency [1] | outcome [2] | Potency [3] | Potency [4] | outcome [6] | outcome [7] | outcome [8] | outcome [9] | outcome [10] | outcome [11] | outcome [12] | outcome [13] | outcome [14] | outcome [15] | outcome [16] | outcome [17] | Potency [18]
